Results as given in PubChem BioAssay AID1159580 (chemical genetic matrix, 2015).
The campaign covered roughly 5,500 compounds. About 2,000 (36%) were called active. Another 18% or so got no clear call; they are omitted. Rule as the data show it: active = normalized growth mostly below about 0.91 (no sharp cut-off); inconclusive = no clear call, values can overlap the other calls; inactive = mostly above about 0.92. Some of the results follow.

Test: chemical genetic growth profiling, strain panel (AID 1159580);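 also: tested at 20 µM; growth read once vehicle control cultures reached saturation at 30 °C; 1 = growth at the plate median or of vehicle wells; lower values mean less growth of the strain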
Settings: growth OD

Measured: normalized growth

NC(=O)NCC(N)C(=O)O (stereo not drawn)
inactive: S. cerevisiae deletion strains, locus YBR021W, strain FUR4, stronger effect = lower value 1.06 | S. cerevisiae deletion strains, locus YBR229C, strain ROT2, stronger effect = lower value 1.01 | S. cerevisiae deletion strains, locus YCL029C, strain bik1, stronger effect = lower value 0.988 | S. cerevisiae deletion strains, locus YDL035C, strain GPR1, stronger effect = lower value 1.04 | S. cerevisiae deletion strains, locus YDL074C, strain BRE1, stronger effect = lower value 1.03 | S. cerevisiae deletion strains, locus YDL101C, strain DUN1, stronger effect = lower value 1.02 | S. cerevisiae deletion strains, locus YDL134C, strain PPH21, stronger effect = lower value 1.03 | S. cerevisiae deletion strains, locus YDL185W, strain tfp1, stronger effect = lower value 0.989 | S. cerevisiae deletion strains, locus YDL192W, strain arf1, stronger effect = lower value 1 | S. cerevisiae deletion strains, locus YDR101C, strain arx1, stronger effect = lower value 0.975 | S. cerevisiae deletion strains, locus YDR162C, strain NBP2, stronger effect = lower value 1.04 | S. cerevisiae deletion strains, locus YDR318W, strain mcm21, stronger effect = lower value 0.999 | S. cerevisiae deletion strains, locus YDR388W, stronger effect = lower value 0.983 | S. cerevisiae deletion strains, locus YDR502C, strain sam2, stronger effect = lower value 0.984 | S. cerevisiae deletion strains, locus YEL061C, strain CIN8, stronger effect = lower value 1.01 | S. cerevisiae deletion strains, locus YER110C, stronger effect = lower value 0.978 | S. cerevisiae deletion strains, locus YER155C, strain BEM2, stronger effect = lower value 1.01 | S. cerevisiae deletion strains, locus YER167W, strain BCK2, stronger effect = lower value 1.02 | S. cerevisiae deletion strains, locus YGL078C, strain dbp3, stronger effect = lower value 0.995 | S. cerevisiae deletion strains, locus YGL086W, strain mad1, stronger effect = lower value 0.994 | S. cerevisiae deletion strains, locus YGL248W, strain PDE1, stronger effect = lower value 1.02 | S. cerevisiae deletion strains, locus YGR078C, strain PAC10, stronger effect = lower value 1.03 | S. cerevisiae deletion strains, locus YGR135W, strain pre9, stronger effect = lower value 0.995 | S. cerevisiae deletion strains, locus YGR252W, strain gcn5, stronger effect = lower value 0.987 | S. cerevisiae deletion strains, locus YHR030C, strain SLT2, stronger effect = lower value 1.01 | S. cerevisiae deletion strains, locus YHR079C, strain IRE1 (second series), stronger effect = lower value 0.983 | S. cerevisiae deletion strains, locus YHR094C, strain hxt1, stronger effect = lower value 0.975 | S. cerevisiae deletion strains, locus YHR129C, strain ARP1, stronger effect = lower value 1.02 | S. cerevisiae deletion strains, locus YHR200W, strain rpn10, stronger effect = lower value 0.986 | S. cerevisiae deletion strains, locus YIL066C, strain RNR3, stronger effect = lower value 1.03 | S. cerevisiae deletion strains, locus YIL073C, strain SPO22, stronger effect = lower value 1 | S. cerevisiae deletion strains, locus YIL125W, strain kgd1, stronger effect = lower value 0.991 | S. cerevisiae deletion strains, locus YIR030C, strain dcg1, stronger effect = lower value 0.996 | S. cerevisiae deletion strains, locus YJL095W, strain BCK1, stronger effect = lower value 1.03 | S. cerevisiae deletion strains, locus YJL134W, strain LCB3, stronger effect = lower value 1.01 | S. cerevisiae deletion strains, locus YJL168C, strain set2, stronger effect = lower value 0.989 | S. cerevisiae deletion strains, locus YJL187C, strain SWE1 (second series), stronger effect = lower value 1.02 | S. cerevisiae deletion strains, locus YJR043C, strain POL32, stronger effect = lower value 1.04 | S. cerevisiae deletion strains, locus YJR075W, strain HOC1, stronger effect = lower value 1.02 | S. cerevisiae deletion strains, locus YKL009W, strain mrt4, stronger effect = lower value 1 | S. cerevisiae deletion strains, locus YKL068W, stronger effect = lower value 0.997 | S. cerevisiae deletion strains, locus YKL085W, strain MDH1 (second series), stronger effect = lower value 1.01 | S. cerevisiae deletion strains, locus YKL085W, strain MDH1, stronger effect = lower value 1.01 | S. cerevisiae deletion strains, locus YKL190W, strain CNB1, stronger effect = lower value 1.01 | S. cerevisiae deletion strains, locus YKR001C, strain vps1, stronger effect = lower value 0.989 | S. cerevisiae deletion strains, locus YLR039C, strain RIC1, stronger effect = lower value 1.08 | S. cerevisiae deletion strains, locus YLR058C, strain SHM2, stronger effect = lower value 1.02 | S. cerevisiae deletion strains, locus YLR102C, strain apc9, stronger effect = lower value 0.987 | S. cerevisiae deletion strains, locus YLR262C, strain YPT6, stronger effect = lower value 1.1 | S. cerevisiae deletion strains, locus YLR268W, strain sec22, stronger effect = lower value 0.983 | S. cerevisiae deletion strains, locus YLR330W, strain CHS5, stronger effect = lower value 1.01 | S. cerevisiae deletion strains, locus YLR342W, strain FKS1 (second series), stronger effect = lower value 1.03 | S. cerevisiae deletion strains, locus YLR371W, strain rom2, stronger effect = lower value 0.981 | S. cerevisiae deletion strains, locus YLR418C, strain cdc73, stronger effect = lower value 0.982 | S. cerevisiae deletion strains, locus YML016C, strain PPZ1, stronger effect = lower value 1.01 | S. cerevisiae deletion strains, locus YML032C, strain rad52, stronger effect = lower value 0.995 | S. cerevisiae deletion strains, locus YML124C, strain tub3, stronger effect = lower value 0.981 | S. cerevisiae deletion strains, locus YMR078C, strain ctf18, stronger effect = lower value 0.971 | S. cerevisiae deletion strains, locus YMR223W, strain ubp8, stronger effect = lower value 0.99 | S. cerevisiae deletion strains, locus YMR307W, strain GAS1, stronger effect = lower value 1.14 | S. cerevisiae deletion strains, locus YNL067W, strain RPL9B, stronger effect = lower value 1.01 | S. cerevisiae deletion strains, locus YNL153C, strain GIM3, stronger effect = lower value 1.01 | S. cerevisiae deletion strains, locus YNL233W, strain BNI4, stronger effect = lower value 1.03 | S. cerevisiae deletion strains, locus YNL250W, strain rad50, stronger effect = lower value 1.01 | S. cerevisiae deletion strains, locus YNL271C, strain bni1, stronger effect = lower value 0.982 | S. cerevisiae deletion strains, locus YNL298W, strain CLA4, stronger effect = lower value 0.994 | S. cerevisiae deletion strains, locus YNL307C, strain MCK1, stronger effect = lower value 0.991 | S. cerevisiae deletion strains, locus YNL322C, strain KRE1, stronger effect = lower value 1.01 | S. cerevisiae deletion strains, locus YNR052C, strain pop2, stronger effect = lower value 0.991 | S. cerevisiae deletion strains, locus YOL012C, strain htz1 0.762 | S. cerevisiae deletion strains, locus YOL147C, strain pex11, stronger effect = lower value 0.985 | S. cerevisiae deletion strains, locus YOR061W, strain CKA2, stronger effect = lower value 1.02 | S. cerevisiae deletion strains, locus YOR069W, strain VPS5, stronger effect = lower value 1.01 | S. cerevisiae deletion strains, locus YOR136W, strain idh2, stronger effect = lower value 0.985 | S. cerevisiae deletion strains, locus YOR144C, strain elg1, stronger effect = lower value 0.984 | S. cerevisiae deletion strains, locus YOR184W, strain ser1, stronger effect = lower value 0.989 | S. cerevisiae deletion strains, locus YOR316C, strain cot1, stronger effect = lower value 0.983 | S. cerevisiae deletion strains, locus YPR119W, strain clb2, stronger effect = lower value 0.987 | S. cerevisiae deletion strains, locus YPR141C, strain kar3, stronger effect = lower value 0.995 | S. cerevisiae deletion strains, locus YPR163C, strain tif3, stronger effect = lower value 0.985 | S. cerevisiae deletion strains, locus YPR167C, strain met16, stronger effect = lower value 0.989 | S. cerevisiae deletion strains, strain wtn01, stronger effect = lower value 0.989 | S. cerevisiae strains, strain wild type, stronger effect = lower value 1.02
